We go through 5 compounds from PubChem BioAssay.

The source made the active and inactive calls.

Experiment [1] has as its system Plasmodium falciparum Sir2 (PF13_0152, Sir2A). The experiment in a line: Plasmodium falciparum Sir2A binding compounds – biochemical, small-molecule microarray, 635 nm fluorescence, primary screen (AID 1098).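 Also: score merges spot fluorescence intensity with its signal-to-noise ratio.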 The note with it: fluorescence 635 nm, higher = more signal.
The nature of experiment [2]: probe aDKK1 binding to arrayed compounds – biochemical, biotinylated probe, 635/667 nm fluorescence, primary screen (AID 1099).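 Also: score merges 667nm spot fluorescence with signal to noise across triplicate slides.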 The conditions noted are these: small-molecule microarray, higher = more signal.
The nature of experiment [3]: probe aCHRDL2 binding to arrayed compounds – biochemical, biotinylated probe, 635/667 nm fluorescence, primary screen (AID 1100). The note with it: small-molecule microarray, higher = more signal.
Experiment [4] can be described thus: change in splice reporter luminescence, either direction, cell-based, HEK293, spliceosome inhibition project, primary screen (AID 1101).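 Also: HEK293 cells carrying a splicing-competent luciferase reporter gene; test concentration not given here.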 The note with it: HEK293 splicing luciferase reporter, 24 h, higher = more signal, called active from +8 up or from −8 down.
For experiment [5], the target named is Fibroblast growth factor 10 (Homo sapiens) (UniProt O15520). The experiment in a line: compounds binding fibroblast growth factor 10 – biochemical, small-molecule microarray, 635 nm fluorescence, primary screen (AID 1102). The note with it: FGF10 binding, fluorescence 635 nm, higher = more signal.
Experiment [6] deals with glycogen synthase kinase-3 (GSK3A per assay name; protocol says GSK3B). Description: compounds binding glycogen synthase kinase-3 – biochemical, small-molecule microarray, 635 nm fluorescence, GSK3A, primary screen (AID 1103). Also: the record names both GSK3A and GSK3B. The conditions noted are these: fluorescence 635 nm, higher = more signal.
In experiment [7] the target is Epidermal growth factor receptor (Homo sapiens) (UniProt P00533). The experiment in a line: compounds binding epidermal growth factor receptor – biochemical, small-molecule microarray, 635 nm fluorescence, primary screen (AID 1104).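 Also: score merges 667 nm emission intensity with spot signal to noise over triplicate slides.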 The conditions noted are these: EGFR binding, higher = more signal.
Experiment [8] has as its target Follistatin-related protein 3 (Homo sapiens) (UniProt O95633). Description: compounds binding follistatin-related protein 3 – biochemical, small-molecule microarray, 635 nm fluorescence, primary screen (AID 1105).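 Also: score merges emission near 667 nm and signal to noise per printed spot across three slides.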 The conditions noted are these: FSTL3 binding, higher = more signal.
Experiment [9] concerns the target Dickkopf-related protein 1 (Homo sapiens) (UniProt O94907). Description: small molecules binding DKK1 protein – biochemical, small-molecule microarray, 635 nm fluorescence scan, primary screen (AID 1106).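 Also: score merges emission near 667 nm with signal to noise over three replicate slides.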 The conditions noted are these: higher = more signal.
The test system of experiment [10] is Inhibin beta A chain (activin A). Description: small molecules binding activin A – biochemical, small-molecule microarray, 635 nm fluorescence scan, primary screen (AID 1107).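 Also: mouse activin A protein probed at 4.33 µg/mL on printed slides; score merges bound-protein fluorescence near 667 nm with spot signal-to-noise.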 The note with it: INHBA, higher = more signal.
Experiment [11] concerns Human papillomavirus type 1a protein E7 (residues 44-93). The experiment in a line: small molecules binding HPV E7 44-93 – biochemical, small-molecule microarray, residues 44-93, 635 nm fluorescence, primary screen (AID 1108).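 Also: E7 fragment applied at 1 µg/mL in TBST for 1 h at 4 C; score combines spot fluorescence with its signal to noise ratio.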 The conditions noted are these: fluorescence 635 nm, higher = more signal.
Experiment [12] in a line: hepatitis C replication reporter changes, two-sided – Huh7 cells, luciferase reporter, HCV replication inhibitor project, primary screen (AID 1109).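 Also: huh7 hepatoma cells harbouring a luciferase neomycin HCV replicon reporter; luciferase luminescence as measure of HCV replicon replication; test concentration not given here.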 The note with it: Huh7 HCV replicon luciferase reporter, 48 h; higher = more signal. A general note: Reporter assays use an easily measured gene product as a stand-in for the process of interest.
Experiment [13] concerns the target Left-right determination factor 2 (Homo sapiens) (UniProt O00292). Description: small molecules binding LEFTY2 protein – biochemical, small-molecule microarray, 635 nm fluorescence scan, primary screen (AID 1110). The conditions noted are these: higher = more signal.
Experiment [14] deals with Calmodulin-1 (Homo sapiens) (UniProt P0DP23). The experiment in a line: small molecules binding calmodulin-1 with EGTA – biochemical, small-molecule microarray, Cy5-labelled CALM1, profiling panel (AID 1111).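 Also: labelled calmodulin applied in Tris saline Tween buffer holding calcium plus EGTA and DTT.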 The note with it: Cy5-CALM1 binding fluorescence, higher = more signal.
For experiment [15] the target is unchanged. Description: small molecules binding Ca-loaded calmodulin-1 – biochemical, small-molecule microarray, Cy5-labelled CALM1, plus calcium, artefact control for SMM control-protein annotation, profiling panel (AID 1112).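 Also: score merges spot fluorescence with signal to noise from triplicate slides.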 The conditions noted are these: Cy5-CALM1 binding fluorescence, higher = more signal.
Experiment [16] in a line: probe aWnt5a binding to arrayed compounds – biochemical, biotinylated probe, 635/667 nm fluorescence, primary screen (AID 1113).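 Also: score merges 667 nm fluorescence intensity with signal-to-noise per printed feature.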 The note with it: small-molecule microarray, higher = more signal.
The nature of experiment [17]: probe aShh binding to arrayed compounds – biochemical, biotinylated probe, 635/667 nm fluorescence, primary screen (AID 1114).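 Also: probe is biotin-labelled aShh protein from a stem cell growth factor screen; measures binding of labelled protein to compounds printed on the slide; score merges feature fluorescence at 667 nm with signal-to-noise.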 The conditions noted are these: small-molecule microarray, higher = more signal.
Experiment [18] is described as follows: probe aNog binding to arrayed compounds – biochemical, biotinylated probe, 635/667 nm fluorescence, primary screen (AID 1115).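 Also: probe is biotinylated aNog protein used at 0.15 µg/mL for 1 h at 4 C; z-score combines 667 nm fluorescence of each spot with its signal to noise.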 The conditions noted are these: small-molecule microarray, higher = more signal.
Experiment [19] deals with Torsin-1A-interacting protein 1 (Homo sapiens) (UniProt Q5JTV8). Description: compound microarray binding of lysate hLAP1 – cell lysate, small-molecule microarray, COS7 lysate, 635/667 nm fluorescence, primary screen (AID 1116). The conditions noted are these: 635 nm fluorescence, higher = more signal.
Experiment [20] deals with Alpha-bungarotoxin (Bungarus multicinctus) (UniProt P60615). The experiment in a line: compounds binding labelled alpha-BTX control protein – biochemical, small-molecule microarray, Alexa647 label, 635/667 nm fluorescence, artefact control for SMM control protein annotation, profiling panel (AID 1117). The note with it: alpha-BTX-A647 binding fluorescence, higher = more signal.
Sequence of Alpha-bungarotoxin (Bungarus multicinctus) (P60615 whole entry, looked up): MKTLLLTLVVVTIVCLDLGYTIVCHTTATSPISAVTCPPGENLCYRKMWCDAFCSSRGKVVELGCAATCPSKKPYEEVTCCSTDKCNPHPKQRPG

Sequence of Left-right determination factor 2 (Homo sapiens) (O00292 whole entry, looked up): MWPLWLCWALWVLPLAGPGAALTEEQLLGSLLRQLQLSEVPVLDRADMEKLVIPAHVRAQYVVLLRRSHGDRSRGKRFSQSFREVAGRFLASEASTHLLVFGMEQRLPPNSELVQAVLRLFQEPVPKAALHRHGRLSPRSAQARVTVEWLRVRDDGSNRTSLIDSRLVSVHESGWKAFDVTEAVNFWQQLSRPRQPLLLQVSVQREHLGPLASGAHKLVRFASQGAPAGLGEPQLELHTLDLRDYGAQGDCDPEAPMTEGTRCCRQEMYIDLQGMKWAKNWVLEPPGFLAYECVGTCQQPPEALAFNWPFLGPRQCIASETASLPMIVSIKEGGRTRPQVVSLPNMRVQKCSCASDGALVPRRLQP
Sequence of Epidermal growth factor receptor (Homo sapiens) (P00533 whole entry, looked up): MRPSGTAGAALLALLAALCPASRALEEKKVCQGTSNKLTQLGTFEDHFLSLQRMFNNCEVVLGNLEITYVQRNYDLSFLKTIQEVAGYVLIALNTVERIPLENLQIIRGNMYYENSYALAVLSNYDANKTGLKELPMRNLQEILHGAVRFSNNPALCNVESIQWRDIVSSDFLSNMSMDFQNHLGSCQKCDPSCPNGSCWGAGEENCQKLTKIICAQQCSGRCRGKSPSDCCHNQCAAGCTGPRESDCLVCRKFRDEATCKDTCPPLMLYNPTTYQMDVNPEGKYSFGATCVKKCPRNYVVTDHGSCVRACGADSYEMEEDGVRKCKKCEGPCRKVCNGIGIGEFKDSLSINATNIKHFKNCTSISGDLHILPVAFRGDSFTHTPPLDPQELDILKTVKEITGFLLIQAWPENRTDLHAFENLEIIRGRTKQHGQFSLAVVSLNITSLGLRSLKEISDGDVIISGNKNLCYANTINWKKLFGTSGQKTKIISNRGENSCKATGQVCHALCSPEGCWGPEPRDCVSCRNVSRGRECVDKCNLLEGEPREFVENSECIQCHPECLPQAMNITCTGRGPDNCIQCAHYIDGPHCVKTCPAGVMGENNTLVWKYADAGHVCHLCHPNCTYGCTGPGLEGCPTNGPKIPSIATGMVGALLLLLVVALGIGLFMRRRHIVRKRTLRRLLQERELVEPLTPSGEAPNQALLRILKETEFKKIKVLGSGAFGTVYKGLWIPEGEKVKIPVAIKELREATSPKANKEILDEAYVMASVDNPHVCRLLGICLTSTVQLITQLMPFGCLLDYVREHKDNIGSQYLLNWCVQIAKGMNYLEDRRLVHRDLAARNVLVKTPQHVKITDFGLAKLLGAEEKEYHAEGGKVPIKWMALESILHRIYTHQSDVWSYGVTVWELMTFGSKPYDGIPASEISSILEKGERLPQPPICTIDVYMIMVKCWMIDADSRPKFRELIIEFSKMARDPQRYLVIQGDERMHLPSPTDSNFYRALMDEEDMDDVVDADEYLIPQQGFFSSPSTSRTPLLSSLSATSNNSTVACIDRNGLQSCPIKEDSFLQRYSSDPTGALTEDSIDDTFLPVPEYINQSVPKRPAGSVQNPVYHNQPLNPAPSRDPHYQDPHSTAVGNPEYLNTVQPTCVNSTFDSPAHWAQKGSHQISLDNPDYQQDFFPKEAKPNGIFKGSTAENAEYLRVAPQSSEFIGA
Sequence of Torsin-1A-interacting protein 1 (Homo sapiens) (Q5JTV8 whole entry, looked up): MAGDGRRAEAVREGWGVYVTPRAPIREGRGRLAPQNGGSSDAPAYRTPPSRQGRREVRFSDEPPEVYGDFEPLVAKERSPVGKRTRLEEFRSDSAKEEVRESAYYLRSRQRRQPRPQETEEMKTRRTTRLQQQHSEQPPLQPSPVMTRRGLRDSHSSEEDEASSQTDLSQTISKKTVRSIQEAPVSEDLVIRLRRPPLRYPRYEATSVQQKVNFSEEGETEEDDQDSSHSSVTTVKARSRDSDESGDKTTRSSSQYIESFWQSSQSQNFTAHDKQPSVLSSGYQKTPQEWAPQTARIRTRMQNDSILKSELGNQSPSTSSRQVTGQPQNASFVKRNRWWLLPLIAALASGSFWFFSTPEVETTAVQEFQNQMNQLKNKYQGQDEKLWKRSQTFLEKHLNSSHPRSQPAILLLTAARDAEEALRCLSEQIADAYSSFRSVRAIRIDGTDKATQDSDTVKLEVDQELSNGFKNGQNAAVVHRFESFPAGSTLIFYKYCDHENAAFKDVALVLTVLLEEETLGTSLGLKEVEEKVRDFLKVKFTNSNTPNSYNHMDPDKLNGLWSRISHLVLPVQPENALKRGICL
Sequence of Follistatin-related protein 3 (Homo sapiens) (O95633 whole entry, looked up): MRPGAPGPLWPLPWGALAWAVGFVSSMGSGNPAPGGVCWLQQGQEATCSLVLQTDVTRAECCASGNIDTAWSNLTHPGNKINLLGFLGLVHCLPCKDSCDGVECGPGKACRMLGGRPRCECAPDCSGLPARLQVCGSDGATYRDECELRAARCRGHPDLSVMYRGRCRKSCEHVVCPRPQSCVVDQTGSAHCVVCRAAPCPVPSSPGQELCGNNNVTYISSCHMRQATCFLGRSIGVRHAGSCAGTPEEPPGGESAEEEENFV
Sequence of Dickkopf-related protein 1 (Homo sapiens) (O94907 whole entry, looked up): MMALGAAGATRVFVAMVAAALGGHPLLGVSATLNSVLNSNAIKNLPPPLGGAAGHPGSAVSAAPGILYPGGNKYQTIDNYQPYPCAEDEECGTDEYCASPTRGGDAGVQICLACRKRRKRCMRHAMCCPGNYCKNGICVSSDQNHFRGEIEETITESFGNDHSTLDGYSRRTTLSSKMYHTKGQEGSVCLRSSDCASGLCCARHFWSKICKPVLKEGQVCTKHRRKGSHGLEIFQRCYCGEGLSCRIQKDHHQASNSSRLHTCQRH
Sequence of Fibroblast growth factor 10 (Homo sapiens) (O15520 whole entry, looked up): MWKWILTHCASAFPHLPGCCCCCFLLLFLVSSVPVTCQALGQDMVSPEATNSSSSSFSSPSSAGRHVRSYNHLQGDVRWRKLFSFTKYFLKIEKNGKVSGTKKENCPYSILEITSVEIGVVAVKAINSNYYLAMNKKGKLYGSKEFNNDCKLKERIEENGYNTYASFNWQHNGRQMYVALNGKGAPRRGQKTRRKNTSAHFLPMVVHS

For `COCCOC(=O)N1C(=O)[C@@]2(c3cc(C#CCC(C(=O)OC)C(=O)OC)ccc31)[C@H](C(=O)N1CCN(c3ncccn3)CC1)[C@H]1C(=O)O[C@H](c3ccccc3)[C@H](c3ccccc3)N1[C@@H]2c1ccc(OCCO)cc1`, the composite z-score in [1] was 1.56; in experiment [2], -0.0747; in experiment [3], 0.0277; in experiment [5], 0.699; in [6], 1.1; in experiment [7], 0.275. The composite z-score was 0.626 in [8]; -0.0047 in experiment [9]; 0.149 in experiment [10]; 1.34 in experiment [11]; 0.521 in experiment [13]; 0.505 in experiment [14]. Also, the composite z-score was -0.127 in experiment [15]; -0.0778 in experiment [16]; -0.2 in [17]; -0.213 in experiment [18]; 0.383 in experiment [19]; 0.536 in [20]. Moreover, the values for the z-score in [4] and in experiment [12] were -0.923 (inactive) and -0.974, respectively.

Consider `CC(C)N1C(=O)c2ccccc2[C@@H](C(=O)NCCCN(C)C)[C@@H]1c1ccc(CO)cc1`, for which the composite z-score in experiment [1] was 1.31; in experiment [2] it was 0.744; in experiment [3] it was 1.01; in [5] it was 0.0328; in experiment [6], -0.367; in [7], -0.568. For the same compound, the composite z-score in [8] was -0.85; in [9], -1.25; in [10], 0.557; in [11], -1; in [13], -0.89; in [14] it was 0.341. The composite z-score in experiment [15] is 0.0647; in experiment [16], 0.026; in experiment [17], -0.367; in [18], 0.707; in experiment [19], 0.64; in experiment [20] it was 0.684. Besides, the z-score in experiment [4] is -0.472 (inactive); in [12], 0.19.

In the case of `CCOC(=O)C1=CC[C@@H](c2ccccc2Cl)N(S(=O)(=O)c2ccc(C)cc2)C1`, the composite z-score in [1] is 1.17; in experiment [2], 0.342; in experiment [3], 0.928; in experiment [5], 0.403; in [6] it was 0.196; in [7], -0.138. The composite z-score in experiment [8] was 0.0633; in experiment [9], -0.794; in [10], 0.304; in experiment [11], 0.948; in experiment [13], -0.462; in experiment [14] it was 1.52. The composite z-score in [15] is 0.784; in experiment [16], -0.117; in [17] it was -0.167; in experiment [18], 1.25; in [19], 1.56; in [20], 0.407. The results for the z-score in experiment [4] and in experiment [12] were -1.97 (inactive) and -2.7, respectively.

Regarding `CC(C)NC(=O)[C@@H]1c2ccccc2C(=O)N(Cc2ccccc2Cl)[C@H]1c1ccc(CO)cc1`, the composite z-score in experiment [1] is 0.284; in experiment [2] it was 0.0098; in experiment [3] it was 0.448; in [5] it was -0.584; in [6] it was 0.0016; in experiment [7], -0.903. For the same compound, the composite z-score in experiment [8] was -0.398; in [9], -0.645; in [10] it was 0.365; in [11], 1.17; in [13] it was -0.998; in [14], -0.0984. Besides, the composite z-score is 0.29 in experiment [15]; -0.13 in experiment [16]; -0.0769 in [17]; 0.139 in experiment [18]; 1.25 in experiment [19]; -0.436 in [20]. Also, the results for the z-score in experiment [4] and in experiment [12] were 0.62 (inactive) and -0.657, respectively.

For the compound `C=CC[C@]1(C(=O)N2CCOCC2)N=C(c2ccc(OCCCO)cc2)O[C@H]1c1ccccc1`, the composite z-score is 1.44 in [1]; 0.573 in [2]; 1.01 in [3]; 0.182 in [5]; 1.28 in experiment [6]; -0.201 in [7]. For the same compound, the composite z-score in [8] is -0.524; in experiment [9], 0.142; in experiment [10] it was 0.862; in [11], 1.18; in experiment [13], -0.42; in experiment [14] it was 0.732. Also, the composite z-score in experiment [15] is 1.14; in experiment [16], -0.0512; in experiment [17], 0.218; in experiment [18] it was 1.53; in [19] it was 2.09; in experiment [20], 2.05. Also, the z-score in experiment [4] was -0.0214 (inactive); in [12], -0.716.
